According to PubChem BioAssay (EPA / NIEHS):
Calls of active or inactive are those of the source. How the source made its calls: active means hit-call score of the fitted dose curve at least 0.9, where 1 is the maximum; inactive means score below 0.9.

Key:
Conditions in all cases: mRNA level, 48 h; actives raise or lower the signal
[1] = read-out: Tumor necrosis factor receptor superfamily member 6 (Homo sapiens) (UniProt P25445); assay: LTEA_HepaRG_FAS: Life Technologies and Expression Analysis (LTEA) Assay for Fas cell surface death receptor (FAS) using HepaRG (AID 2283447)
Summary of the method: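 Differentiated human HepaRG cells, pre-cultured 48 h, were exposed in duplicate for 48 h to 8-point half-log concentrations (top 100 uM, 0.5% DMSO) in serum-free induction medium; FAS mRNA measured by qRT-PCR, normalized to ACTB/GAPDH/POLR2A, bidirectional fit versus DMSO.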

[2] = read-out: Fatty acid synthase (Homo sapiens) (UniProt P49327); assay: LTEA_HepaRG_FASN: Life Technologies and Expression Analysis (LTEA) Assay for Fatty Acid Synthase (FASN) using HepaRG (AID 2283448)
Summary of the method: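 FASN expression changes, up or down relative to 0.5% DMSO, were measured by qRT-PCR in human HepaRG cells after 48 h treatment with chemicals at eight concentrations (half-log steps from 100 uM).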

[3] = read-out: Cyclin Dependent Kinase Inhibitor 1A (CDKN1A), CDKN1A (gene 1026); assay: LTEA_HepaRG_CDKN1A: Life Technologies and Expression Analysis (LTEA) Assay for Cyclin Dependent Kinase Inhibitor 1A (CDKN1A) using HepaRG (AID 2283450)
Summary of the method: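 Differentiated human HepaRG cells, pre-cultured 48 h, were exposed in duplicate for 48 h in serum-free induction medium to eight half-log concentrations up to 100 uM (0.5% DMSO). CDKN1A mRNA was measured by qRT-PCR, normalized to ACTB/GAPDH/POLR2A, bidirectionally fitted versus DMSO.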

[4] = read-out: Cyclin D1 (CCND1), CCND1 (gene 595); assay: LTEA_HepaRG_CCND1: Life Technologies and Expression Analysis (LTEA) Assay for Cyclin D1 (CCND1) using HepaRG (AID 2283451);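 on AC50: TaqMan qRT-PCR transcript level normalised to ACTB GAPDH and POLR2A housekeeping genes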
Summary of the method: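 Differentiated human HepaRG cells in serum-free induction medium were exposed 48 h to eight half-log concentrations up to 100 uM in 0.5% DMSO; mRNA quantified by TaqMan qRT-PCR, normalized to ACTB, GAPDH, POLR2A, fitted bidirectionally versus DMSO.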

[5] = read-out: catalase (CAT), CAT (gene 847); assay: LTEA_HepaRG_CAT: Life Technologies and Expression Analysis (LTEA) Assay for catalase (CAT) using HepaRG (AID 2283452);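 on AC50: TaqMan qRT-PCR signal normalized to ACTB GAPDH and POLR2A housekeeping genes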
Summary of the method: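 Differentiated HepaRG cells in serum-free induction medium were dosed 48 h in duplicate, eight half-log concentrations from 100 uM in 0.5% DMSO. Transcript measured by TaqMan qRT-PCR, normalised to ACTB/GAPDH/POLR2A, fitted bidirectionally against DMSO.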

[6] = read-out: flavin-containing dimethylaniline monooxygenases 3 (FMO3), FMO3 (gene 2328); assay: LTEA_HepaRG_FMO3: Life Technologies and Expression Analysis (LTEA) Assay for flavin-containing dimethylaniline monooxygenases 3 (FMO3) using HepaRG (AID 2283453)
Summary of the method: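 Differentiated HepaRG cells in serum-free induction medium, exposed 48 h in duplicate to 8 half-log concentrations up to 100 uM in 0.5% DMSO. FMO3 mRNA by qRT-PCR, normalized to ACTB, GAPDH, POLR2A; bidirectional fit vs DMSO.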

[7] = read-out: CFLAR gene, CFLAR (gene 8837); assay: LTEA_HepaRG_CFLAR: Life Technologies and Expression Analysis (LTEA) Assay for CFLAR gene using HepaRG (AID 2283455)
Summary of the method: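 HepaRG cells were plated for 48 h, switched to serum-free induction medium, then exposed in duplicate for 48 h to 8 concentrations (top 100 uM, half-log steps, 0.5% DMSO). CFLAR mRNA was measured by qRT-PCR, normalized to ACTB, GAPDH and POLR2A.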

[8] = read-out: Forkhead box O1 (FOXO1), FOXO1 (gene 2308); assay: LTEA_HepaRG_FOXO1: Life Technologies and Expression Analysis (LTEA) Assay for Forkhead box O1 (FOXO1) using HepaRG (AID 2283456)
Summary of the method: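 Differentiated human HepaRG cells in serum-free induction medium were exposed in duplicate for 48 h to eight half-log concentrations (top 100 uM, 0.5% DMSO). FOXO1 mRNA was measured by TaqMan qRT-PCR, normalised to ACTB, GAPDH and POLR2A, and fitted bidirectionally against DMSO.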

[9] = read-out: growth arrest and DNA damage 45 (GADD45A), GADD45A (gene 1647); assay: LTEA_HepaRG_GADD45A: Life Technologies and Expression Analysis (LTEA) Assay for growth arrest and DNA damage 45 (GADD45A) using HepaRG (AID 2283458)
Summary of the method: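 Cells plated and cultured 48 h, switched to serum-free induction medium, then dosed for 48 h (100 uM top, half-log dilutions, 0.5% DMSO). RNA was isolated and transcript measured by Fluidigm qRT-PCR.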

[10] = read-out: Forkhead box O3 (FOXO3), FOXO3 (gene 2309); assay: LTEA_HepaRG_FOXO3: Life Technologies and Expression Analysis (LTEA) Assay for Forkhead box O3 (FOXO3) using HepaRG (AID 2283459)
Summary of the method: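 Differentiated human HepaRG cells in serum-free induction medium were exposed in duplicate for 48 h to eight half-log concentrations up to 100 uM in 0.5% DMSO. FOXO3 mRNA was quantified by qRT-PCR, normalized to ACTB, GAPDH and POLR2A, with bidirectional fitting versus DMSO.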

[11] = read-out: ABC Transporter (ABCB1), ABCB1 (gene 5243); assay: LTEA_HepaRG_ABCB1: Life Technologies and Expression Analysis (LTEA) Assay for ABC Transporter (ABCB1) using HepaRG (AID 2283460)
Summary of the method: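 Differentiated human HepaRG cells, plated 48 h then switched to serum-free induction medium, were exposed in duplicate to eight half-log concentrations up to 100 uM in 0.5% DMSO for 48 h. ABCB1 mRNA was measured by TaqMan qRT-PCR, normalized to ACTB/GAPDH/POLR2A.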

[12] = read-out: growth arrest and DNA damage 45 (GADD45B), GADD45B (gene 4616); assay: LTEA_HepaRG_GADD45B: Life Technologies and Expression Analysis (LTEA) Assay for growth arrest and DNA damage 45 (GADD45B) using HepaRG (AID 2283461)
Summary of the method: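 Differentiated HepaRG cells, plated 48 h then switched to serum-free induction medium, were exposed 48 h in duplicate to eight half-log concentrations from 100 uM in 0.5% DMSO; mRNA quantified by qRT-PCR, normalized to ACTB/GAPDH/POLR2A, bidirectional fit versus DMSO.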

[13] = read-out: ABC Transporter (ABCC3), ABCC3 (gene 8714); assay: LTEA_HepaRG_ABCC3: Life Technologies and Expression Analysis (LTEA) Assay for ABC Transporter (ABCC3) using HepaRG (AID 2283462)
Summary of the method: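 HepaRG cells in serum-free induction medium were exposed for 48 h in duplicate to 8-point half-log concentrations topping at 100 uM in 0.5% DMSO. ABCC3 mRNA was measured by qRT-PCR normalized to ACTB, GAPDH and POLR2A, with bidirectional fitting versus DMSO.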

[14] = read-out: ABC Transporter (ABCB11), ABCB11 (gene 8647); assay: LTEA_HepaRG_ABCB11: Life Technologies and Expression Analysis (LTEA) Assay for ABC Transporter (ABCB11) using HepaRG (AID 2283463)
Summary of the method: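 Differentiated human HepaRG cells were exposed for 48 h in serum-free induction medium to eight half-log concentrations up to 100 uM in 0.5% DMSO. ABCB11 mRNA was quantified by qRT-PCR, normalized to ACTB, GAPDH and POLR2A, and fitted bidirectionally versus DMSO.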

[15] = read-out: ABC Transporter (ABCC2), ABCC2 (gene 1244); assay: LTEA_HepaRG_ABCC2: Life Technologies and Expression Analysis (LTEA) Assay for ABC Transporter (ABCC2) using HepaRG (AID 2283464)
Summary of the method: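 HepaRG cells were plated 48 h, switched to serum-free induction medium, then exposed in duplicate for 48 h to 8 concentrations (top 100 uM, half-log steps, 0.5% DMSO). ABCC2 mRNA was measured by qRT-PCR normalized to ACTB/GAPDH/POLR2A; bidirectional fitting versus DMSO.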

[16] = read-out: Broad substrate specificity ATP-binding cassette transporter ABCG2 (Homo sapiens) (UniProt Q9UNQ0); assay: LTEA_HepaRG_ABCG2: Life Technologies and Expression Analysis (LTEA) Assay for ABC Transporter (ABCG2) using HepaRG (AID 2283465)
Summary of the method: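 Differentiated HepaRG cells in serum-free induction medium were exposed for 48 h, in duplicate, to eight half-log concentrations up to 100 uM in 0.5% DMSO. ABCG2 mRNA was measured by TaqMan qRT-PCR, normalized to ACTB, GAPDH and POLR2A, and fitted bidirectionally versus DMSO.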

[17] = read-out: Cyclin D2 (CCND2), CCND2 (gene 894); assay: LTEA_HepaRG_CCND2: Life Technologies and Expression Analysis (LTEA) Assay for Cyclin D2 (CCND2) using HepaRG (AID 2283449);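 further: CCND2 transcript measured by TaqMan qRT-PCR and normalised to three housekeeping genes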
Summary of the method: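 Differentiated human HepaRG cells were exposed for 48 h in serum-free induction medium to eight half-log concentrations topping at 100 uM (0.5% DMSO vehicle). CCND2 mRNA was quantified by TaqMan qRT-PCR, normalised to ACTB, GAPDH and POLR2A, and fitted bidirectionally against DMSO.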

[18] = read-out: Cytochrome P450 (CYP1A1), CYP1A1 (gene 1543); assay: LTEA_HepaRG_CYP1A1: Life Technologies and Expression Analysis (LTEA) Assay for Cytochrome P450 (CYP1A1) using HepaRG (AID 2283454)
Summary of the method: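 Differentiated HepaRG cells in serum-free induction medium were exposed in duplicate for 48 h to eight half-log concentrations up to 100 uM in 0.5% DMSO. CYP1A1 mRNA was quantified by TaqMan qRT-PCR, normalized to ACTB, GAPDH and POLR2A.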

Measured: AC50

Chain of Fatty acid synthase (Homo sapiens) (P49327 whole entry, looked up): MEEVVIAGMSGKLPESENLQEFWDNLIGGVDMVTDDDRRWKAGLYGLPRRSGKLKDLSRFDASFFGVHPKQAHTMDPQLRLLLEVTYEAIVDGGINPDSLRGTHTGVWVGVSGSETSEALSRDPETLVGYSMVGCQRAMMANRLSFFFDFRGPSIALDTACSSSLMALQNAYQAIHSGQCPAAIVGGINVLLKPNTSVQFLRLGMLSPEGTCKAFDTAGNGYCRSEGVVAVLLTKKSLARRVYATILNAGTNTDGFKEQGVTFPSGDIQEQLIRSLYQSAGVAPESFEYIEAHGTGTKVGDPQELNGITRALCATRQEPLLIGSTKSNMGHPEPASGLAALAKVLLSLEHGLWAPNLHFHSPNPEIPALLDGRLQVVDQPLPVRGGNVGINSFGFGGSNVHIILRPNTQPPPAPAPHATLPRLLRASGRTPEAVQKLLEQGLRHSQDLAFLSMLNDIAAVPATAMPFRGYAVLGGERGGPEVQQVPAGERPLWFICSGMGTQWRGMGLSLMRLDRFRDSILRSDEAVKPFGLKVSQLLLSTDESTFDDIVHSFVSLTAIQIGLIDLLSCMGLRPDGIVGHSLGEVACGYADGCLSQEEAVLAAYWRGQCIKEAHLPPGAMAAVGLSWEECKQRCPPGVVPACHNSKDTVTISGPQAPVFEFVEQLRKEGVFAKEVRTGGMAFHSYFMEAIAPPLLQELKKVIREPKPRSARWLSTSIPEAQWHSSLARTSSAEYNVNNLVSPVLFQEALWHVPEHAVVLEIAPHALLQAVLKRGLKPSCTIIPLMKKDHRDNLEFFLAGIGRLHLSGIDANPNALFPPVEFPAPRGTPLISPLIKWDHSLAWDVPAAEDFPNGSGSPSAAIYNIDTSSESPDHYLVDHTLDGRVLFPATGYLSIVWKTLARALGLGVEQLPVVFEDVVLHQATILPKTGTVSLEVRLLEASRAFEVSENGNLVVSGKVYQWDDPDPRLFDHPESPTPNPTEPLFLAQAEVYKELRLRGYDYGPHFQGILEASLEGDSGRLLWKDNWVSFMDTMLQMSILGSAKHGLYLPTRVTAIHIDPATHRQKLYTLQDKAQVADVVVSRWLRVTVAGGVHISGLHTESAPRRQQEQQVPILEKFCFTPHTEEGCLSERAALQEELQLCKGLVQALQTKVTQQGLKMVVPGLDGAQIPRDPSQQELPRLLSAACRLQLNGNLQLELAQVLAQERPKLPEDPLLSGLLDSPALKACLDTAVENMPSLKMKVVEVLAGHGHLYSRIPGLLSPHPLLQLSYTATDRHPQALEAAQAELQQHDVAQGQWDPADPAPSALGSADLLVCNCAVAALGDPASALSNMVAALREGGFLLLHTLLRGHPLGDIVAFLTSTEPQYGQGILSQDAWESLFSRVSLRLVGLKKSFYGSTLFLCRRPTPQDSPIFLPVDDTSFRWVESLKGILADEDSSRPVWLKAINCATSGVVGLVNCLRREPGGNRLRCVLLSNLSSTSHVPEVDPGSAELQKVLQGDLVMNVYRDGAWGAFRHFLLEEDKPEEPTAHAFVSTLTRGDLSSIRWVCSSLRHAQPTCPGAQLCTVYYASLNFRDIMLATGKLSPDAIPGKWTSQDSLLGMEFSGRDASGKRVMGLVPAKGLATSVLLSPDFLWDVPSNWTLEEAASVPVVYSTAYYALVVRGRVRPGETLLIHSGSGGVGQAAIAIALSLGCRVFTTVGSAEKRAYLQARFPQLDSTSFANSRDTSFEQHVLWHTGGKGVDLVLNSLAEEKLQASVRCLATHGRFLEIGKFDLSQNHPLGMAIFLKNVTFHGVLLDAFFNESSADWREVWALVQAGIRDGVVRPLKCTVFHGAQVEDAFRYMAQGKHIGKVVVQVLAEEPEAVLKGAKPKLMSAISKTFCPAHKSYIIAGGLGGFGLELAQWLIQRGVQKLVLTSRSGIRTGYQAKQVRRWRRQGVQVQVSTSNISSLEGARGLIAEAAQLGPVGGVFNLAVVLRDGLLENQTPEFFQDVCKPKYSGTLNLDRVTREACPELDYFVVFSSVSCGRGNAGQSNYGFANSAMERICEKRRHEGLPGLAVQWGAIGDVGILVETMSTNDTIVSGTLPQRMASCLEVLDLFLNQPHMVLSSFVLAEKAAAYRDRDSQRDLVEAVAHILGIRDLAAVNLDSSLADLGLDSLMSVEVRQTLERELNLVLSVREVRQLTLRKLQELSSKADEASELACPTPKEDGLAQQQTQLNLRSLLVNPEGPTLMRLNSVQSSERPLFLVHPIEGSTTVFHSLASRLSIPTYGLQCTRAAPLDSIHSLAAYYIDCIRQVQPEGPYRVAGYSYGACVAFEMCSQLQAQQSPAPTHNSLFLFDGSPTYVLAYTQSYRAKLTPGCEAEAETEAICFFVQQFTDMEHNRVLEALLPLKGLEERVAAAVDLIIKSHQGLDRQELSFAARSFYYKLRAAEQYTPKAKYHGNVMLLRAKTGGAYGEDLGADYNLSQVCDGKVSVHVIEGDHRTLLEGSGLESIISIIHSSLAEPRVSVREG
Chain of Broad substrate specificity ATP-binding cassette transporter ABCG2 (Homo sapiens) (Q9UNQ0 whole entry, looked up): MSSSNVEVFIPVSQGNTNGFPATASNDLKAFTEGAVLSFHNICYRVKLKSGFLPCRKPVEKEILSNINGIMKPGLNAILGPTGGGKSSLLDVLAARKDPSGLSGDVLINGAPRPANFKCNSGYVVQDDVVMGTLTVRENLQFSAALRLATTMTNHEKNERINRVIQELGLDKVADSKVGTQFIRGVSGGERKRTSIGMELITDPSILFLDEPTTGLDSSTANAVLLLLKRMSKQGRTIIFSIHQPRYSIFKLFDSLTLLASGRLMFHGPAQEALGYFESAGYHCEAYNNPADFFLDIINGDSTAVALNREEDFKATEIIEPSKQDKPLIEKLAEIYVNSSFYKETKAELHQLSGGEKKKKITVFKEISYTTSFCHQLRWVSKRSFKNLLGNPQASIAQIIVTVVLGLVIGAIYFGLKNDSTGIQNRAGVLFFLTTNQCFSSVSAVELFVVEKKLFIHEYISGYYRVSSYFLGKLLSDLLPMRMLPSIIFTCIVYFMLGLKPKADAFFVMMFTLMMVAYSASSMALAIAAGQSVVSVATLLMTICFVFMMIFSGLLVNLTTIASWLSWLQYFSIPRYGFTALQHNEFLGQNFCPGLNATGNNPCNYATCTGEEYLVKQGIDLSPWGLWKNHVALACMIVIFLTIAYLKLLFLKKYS

CC(C)=CC1C(C(=O)OCN2C(=O)C3=C(CCCC3)C2=O)C1(C)C (stereo not given)
inactive: [1] | [2] | [3] | [4] | [5] | [6] | [7] | [8] | [9] | [10] | [11] | [12] | [13] | [14] | [15] | [16]

CCOP(=O)(OCC)Oc1cc(C)nc(C(C)C)n1
inactive: [1] | [2] | [3] | [4] | [5] | [6] | [7] | [8] | [9] | [10] | [11] | [13] | [14] | [15] | [16]

CCCCOC(=O)c1ccccc1C(=O)O
inactive: [1] | [2] | [17] | [3] | [4] | [5] | [6] | [7] | [8] | [9] | [10] | [11] | [14] | [15] | [16]

COP(=O)(OC)SCn1c(=O)oc2cc(Cl)cnc21
active: [4] 78.5 µM | [9] 0.029 µM | [14] 39.3 µM
inactive: [1] | [2] | [17] | [3] | [5] | [6] | [7] | [8] | [10] | [11] | [12] | [13] | [15] | [16]

CCOP(=S)(OCC)OC(Cl)C(Cl)(Cl)Cl (stereo not given)
inactive: [1] | [2] | [17] | [3] | [4] | [5] | [6] | [7] | [8] | [9] | [10] | [11] | [12] | [13] | [14] | [15] | [16]

O=[N+]([O-])c1cc(C(F)(F)F)c(Cl)c([N+](=O)[O-])c1Nc1ncc(C(F)(F)F)cc1Cl
active: [2] 50 µM | [4] 14.8 µM | [5] 29.2 µM | [6] 27.7 µM | [7] 40.9 µM | [9] 33.6 µM | [10] 35.6 µM | [13] 13.2 µM | [14] 15.8 µM | [15] 67.9 µM | [16] 50 µM
inactive: [1] | [17] | [3] | [8] | [11]

CCCOc1nn(C(=O)NS(=O)(=O)c2ccccc2C(=O)OC)c(=O)n1C
inactive: [1] | [2] | [3] | [4] | [5] | [6] | [7] | [8] | [9] | [10] | [11] | [13] | [14] | [15] | [16]
active: [17] 67.7 µM

CC1=NNC(=O)N(/N=C/c2cccnc2)C1
active: [2] 13.4 µM
inactive: [1] | [17] | [3] | [4] | [5] | [6] | [7] | [8] | [9] | [10] | [11] | [14] | [15] | [16]

CCC(=NOC/C=C/Cl)C1=C(O)CC(C2CCOCC2)CC1=O (stereo not given)
active: [4] 0.414 µM | [18] 50 µM
inactive: [1] | [2] | [3] | [5] | [6] | [7] | [8] | [9] | [10] | [11] | [14] | [15] | [16]

S=C1NCCN1
inactive: [1] | [2] | [17] | [3] | [4] | [5] | [6] | [7] | [8] | [9] | [10] | [11] | [12] | [14] | [15] | [16]

CON=C(C(=O)OC)c1ccccc1CON=C(C)c1cccc(C(F)(F)F)c1
active: [14] 85.5 µM
inactive: [1] | [2] | [17] | [3] | [4] | [5] | [6] | [7] | [8] | [9] | [10] | [11] | [12] | [15] | [16]

C[N+]1(C)CCCCC1
inactive: [1] | [2] | [17] | [3] | [4] | [5] | [6] | [7] | [8] | [9] | [10] | [11] | [12] | [14] | [15] | [16]
